PubChem BioAssay (NCI)
About 83,000 compounds went through this panel and 20% of them were active in at least one assay; those are over-represented in the sample as a whole.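 For each line, cells grew in 96-well plates with the test compound present at a single concentration for 48 hours.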 Calls of active or inactive are those of the source. Rule for the calls: active = growth percent below 10; inactive = the rest.

How the values were obtained:
Experiment in all cases: NCI-60 one-dose screen, 48 h (100 = growth as untreated, 0 = no growth, -100 = all killed)
Conditions in all cases: 10 µM
[1] = system: NCI-H23 lung
[2] = system: NCI-H226 lung
[3] = system: NCI-H322M lung
[4] = system: HOP-62 NSCLC
[5] = system: NCI-H460 lung
[6] = system: HOP-92 NSCLC
[7] = system: NCI-H522 lung
[8] = system: A549/ATCC NSCLC
[9] = system: 786-0 renal
[10] = system: COLO 205 colon

Measured: growth

O/N=C(\CSc1nnc(-c2c[nH]c3ccccc23)n1-c1ccccc1)c1ccc(Cl)cc1
active: [3] -49.3% | [4] -64.1% | [6] -8.42%
inactive: [1] 47.3% | [2] 14.3% | [5] 10.5% | [7] 12.4% | [8] 21.5% | [9] 34.1% | [10] 10.2%

Nc1cc(-c2cccc(C(=O)NCc3ccc4c(c3)OCO4)c2)ccn1
inactive: [1] 88% | [2] 87.3% | [3] 111% | [4] 93.6% | [5] 111% | [6] 89.4% | [7] 84.4% | [8] 99.2% | [9] 96.7% | [10] 131%

COc1ccc(CCN2C(=O)/C(=C/c3csc(C#N)n3)SC2=S)cc1OC
inactive: [1] 38.5% | [2] 100% | [3] 101% | [4] 111% | [5] 98.4% | [8] 95% | [9] 21.1%
active: [6] -5.19% | [7] -66.7% | [10] -27.5%

O=C(CSc1nnc(-c2c[nH]c3ccccc23)n1-c1ccccc1)c1ccccc1
active: [2] 4.48%
inactive: [1] 44.9% | [3] 81.2% | [4] 23.4% | [5] 61.8% | [6] 47% | [7] 71.6% | [8] 85.5% | [9] 29.6% | [10] 93.4%

Cc1ccc(/C=C/C(=O)c2ccc(NC(=O)CSc3nnc(-c4c[nH]c5ccccc45)n3-c3ccccc3)cc2)c(C)c1
active: [1] -1.3% | [5] -35.8%
inactive: [2] 33.1% | [3] 75.8% | [4] 99.4% | [6] 76.8% | [7] 25% | [8] 54.3% | [9] 65.8% | [10] 70.5%

COc1ccc(CN2[C@H](C(=O)NCc3ccc(C(=O)NO)cc3)Cc3c([nH]c4ccccc34)[C@H]2C2CC2)cc1
inactive: [1] 52.3% | [2] 55.8% | [3] 59.4% | [4] 63.1% | [5] 33.6% | [6] 40.1% | [7] 22.2% | [8] 61.3% | [9] 61.7% | [10] 47.3%

Cc1ccc2nc3c(nc2c1)c1cc(I)ccc1n3CCN(C)C
active: [5] -2.92% | [10] -55.8%
inactive: [1] 17.8% | [2] 39.9% | [3] 20% | [4] 31.3% | [6] 37.2% | [7] 31.4% | [8] 13.5% | [9] 23.6%

Brc1ccc(/C=C/c2n(Cc3ccc4ccccc4c3)c3ccccc3[n+]2Cc2ccc3ccccc3c2)cc1
inactive: [8] 10.4%
active: [1] -81.9% | [2] -85% | [3] 7.28% | [4] -74.3% | [5] -66.2% | [6] -89.5% | [7] -84.2% | [9] -95.5% | [10] -69.3%

O=C(Nc1ccc(OCC(=O)c2ccccc2)cc1)Nc1ccc(Cl)c(C(F)(F)F)c1
active: [2] 8.87% | [6] -14.5% | [7] -31.7% | [10] -3.64%
inactive: [1] 25.4% | [3] 28% | [4] 27.9% | [5] 18.4% | [8] 25.4% | [9] 21%

CN(CCF)c1ccc(/C=C/C(=O)c2ccc(N)cc2O)cc1
inactive: [1] 93.2% | [2] 93.8% | [3] 78.8% | [4] 106% | [5] 71.9% | [6] 94% | [7] 67.5% | [8] 68.8% | [9] 90.5% | [10] 111%

COc1ccc2ncc(C#Cc3cncc(C(=O)Nc4ccc(CN5CCN(C)CC5)c(C(F)(F)F)c4)c3)n2n1
active: [1] -80.9% | [2] -68.4% | [3] -98% | [4] -61% | [5] -75.3% | [6] -72% | [7] -65.5% | [8] -51.7% | [9] -55.7% | [10] -63.8%

COc1ccc(OC)c(-c2cc(-c3c[nH]c4ccccc34)nc(N)c2C#N)c1
active: [1] -9.65% | [4] 10% | [5] -42.5% | [6] -36.8% | [7] -5.53% | [9] -52.3% | [10] -23.2%
inactive: [2] 14% | [3] 24.8% | [8] 21.1%

CN1CCN(c2ccc(Nc3nc(NCCNC(=O)c4ccc(C(F)(F)F)cc4)c4sccc4n3)cc2)CC1
active: [6] -15.3% | [9] -56.6% | [10] -87.6%
inactive: [1] 49.3% | [2] 72.3% | [3] 28.3% | [4] 19.4% | [5] 16.7% | [7] 24.6% | [8] 28.1%

CC1(c2ccccc2)NC(=O)N(CC(=O)Nc2ccc(C(=O)/C=C/C=C/c3ccccc3)cc2)C1=O (stereo not given)
inactive: [1] 73.4% | [2] 57.2% | [3] 73.9% | [4] 77.2% | [5] 73.2% | [6] 57.3% | [7] 75.8% | [8] 58.7% | [10] 98%
active: [9] 7.33%

COc1cc2c3c(n(CCCNC(C)C)c(=O)c2cc1OC)-c1nc2c(cc1C3=O)OCO2
inactive: [1] 16.5% | [3] 60.3% | [6] 66.5% | [7] 50.9%
active: [2] -32.2% | [4] 5.84% | [5] -74.2% | [8] -62.8% | [9] -78.3% | [10] -67.6%

Clc1ccc2c(N/N=C/c3c[nH]c4ccc(Br)cc34)ccnc2c1
active: [1] -85.4% | [2] -64.4% | [3] -96.9% | [4] -59.1% | [5] 9.83% | [6] -69.1% | [7] -66.9% | [8] 1.71% | [9] -54.7% | [10] -44%

COC(=O)C(Cc1ccc(O)c(O)c1)NC(=O)C(CSC/C=C(\C)CCCC(C)CCCC(C)CCCC(C)C)NC(C)=O (stereo not given)
inactive: [1] 31.1% | [2] 30.3% | [3] 67.1% | [4] 26.5% | [5] 18.9% | [6] 18.5% | [8] 18.9% | [9] 51.4%
active: [7] -85.6% | [10] 3.84%

COC[C@@H](CC(C)C)N=C1NC(=O)/C(=C/c2ccc3ncoc3c2)N1
active: [1] -14.2% | [2] 0.124% | [5] 6.38% | [7] -16.2% | [10] -16.1%
inactive: [3] 20.4% | [4] 14.4% | [6] 15.8% | [8] 13.7% | [9] 22.2%

Cc1ccc(-c2cc(C(=O)N=Nc3c(O)[nH]c4ccc(Br)cc34)c3ccccc3n2)cc1
inactive: [1] 51.2% | [2] 65.3% | [3] 80.9% | [4] 86.1% | [5] 47.3% | [6] 87.6% | [7] 78.7% | [8] 85.8% | [9] 88.6% | [10] 108%

O=C(O)CCCCCCCCCCN1C(=O)/C(=C/c2cnc(-c3ccccc3)s2)SC1=S
inactive: [1] 55.9% | [2] 103% | [3] 80.6% | [4] 115% | [5] 29.6% | [6] 52.1% | [7] 38.2% | [8] 46.1% | [9] 79.3% | [10] 141%

O=C1Nc2ccc(Cl)cc2/C1=C/c1ccc(OCc2ccccn2)cc1
inactive: [1] 62.2% | [3] 64.2% | [4] 45.6% | [5] 16% | [6] 72.1% | [7] 66% | [8] 64.4% | [9] 25.7% | [10] 89.1%
active: [2] 1.26%

CC(=O)Nc1ccc(-c2cn(-c3cccc(C(=O)Nc4cccc(OC(F)(F)F)c4)c3)nn2)cn1
inactive: [1] 87% | [2] 106% | [3] 114% | [4] 97.7% | [5] 47.4% | [6] 122% | [7] 88.5% | [8] 86.3% | [9] 115% | [10] 111%
